In ChEMBL document CHEMBL3988442, “University of Dundee, Small-Polar-MMV Screening Library” (2021):
About 13,000 (27%) of roughly 48,000 compounds showed an effect of 50% or more. This is one part of the list.

These molecules were tested on Wolbachia pipientis (assay: Anti-Wolbachia Cell-Based Screen). Settings: 5 µM.
Format: functional
Set-up: scale not given: in the data most compounds retested in dose-response had high values

Structure (SMILES)	Percent Effect [%]
c1cc2c(cc1CN(Cc1nc(C3CC3)no1)C1CCCC1)OCO2	88.61
O=C(c1ccccc1-n1cccn1)N1CCCN(c2cccnn2)CC1	-6.198
Cc1ccn(-c2ccc(NCc3cccnc3N3CCCCC3)nn2)n1	-6.636
CCNC(=O)c1cc(OC)c(OC)cc1N(C)S(C)(=O)=O	-20.94
CC(C)CNC(=O)C(C)N1CCN(C2CCN(C(C)C)CC2)CC1 (stereo unspecified)	-39.91
Cc1ccc(-n2cc(C(=O)N3CCCC(n4cccn4)C3)nn2)cc1 (stereo unspecified)	117.4
c1ccc(-c2noc(CN3CCC(c4ccn[nH]4)CC3)n2)cc1	3.848
COCC(C)NC(=O)c1cncc(Br)c1 (stereo unspecified)	15.5
CCC(NC(=O)Nc1ccc(OC)c(C)c1)c1noc(C)n1 (stereo unspecified)	-4.029
Cc1cc(=O)n2ncnc2n1CC(O)c1ccc(F)cc1F (stereo unspecified)	-38.21
O=C(NCCO)Nc1cnc2cc(Cl)ccc2c1O	99.99
COc1c(C2CCCN2CCOc2ccccc2C#N)c(C)nn1C (stereo unspecified)	-6.58
CCOCCN1C[C@H](c2cccc(OC)c2)[C@@H](N)C1	-6.771
COCc1ncn2c1CN(C(=O)c1ccco1)CC2	113.2
CCCS(=O)(=O)N1C[C@@H]2CN(Cc3cccs3)CCO[C@@H]2C1.O=C(O)C(F)(F)F	8.558
Cc1nc(C(C)Nc2nc3c(s2)c(C)nn3C)n[nH]1 (stereo unspecified)	87.1
COc1cccc(CCC2CCCN(C(=O)C3=NN(C)C(=O)CC3)C2)c1 (stereo unspecified)	3.443
CSc1cccc(CN2CCC(CCC(=O)NC3CC3)CC2)c1	0.2093
COc1cc(OC)cc(C2CCN(CC(=O)NCC(F)(F)F)C2)c1 (stereo unspecified)	-9.174
CCc1noc(C(C)N2CCN(Cc3noc(C4CC4)n3)CC2)n1 (stereo unspecified)	3.435
Cc1cc(NC(=O)N(CC2CCOC2)C2CC2)no1 (stereo unspecified)	-8.865
CC1(C)CN=C(N2CCN(CCCN3CCOCC3)CC2)S1	99.8
Cn1cnnc1SCC(=O)N1C[C@H]2CC[C@@H]1CN(Cc1cccnc1)C2	-4.246
CCNC(=O)C1CCN(c2cc(CC)nc3ccnn23)C1 (stereo unspecified)	-6.245

Structure (SMILES)	Percent Effect [%]
O=C(O)c1nnn(Cc2cccc(C(F)(F)F)c2)c1-c1ccncc1	-2.735
CC(C)NC(=O)N[C@H]1C[C@@H](Cc2cc(CN3CCOCC3)on2)C1(C)C	-0.1597
CC(=O)NC(C)C(=O)Nc1ccc(OCc2cccc(F)c2)cc1C (stereo unspecified)	-4.537
COCC(=O)N1CCCC1c1nc(C)c2c(n1)N(CC(C)C)C(=O)CC2 (stereo unspecified)	117
CN(C)CCCN(Cc1cnn(C)c1)Cc1ccco1.O=C(O)CC(O)(CC(=O)O)C(=O)O	115.2
Cc1nc(CN2Cc3cn(C)nc3C(COCC3CC3)C2)cs1 (stereo unspecified)	-15.47
Cc1ccc2nc(CN(Cc3ccc(C#N)cc3)C(C)C)cc(=O)n2c1	-2.733
Cc1ccc(CNCc2cccc3cccnc23)c(OC2CCOC2)c1 (stereo unspecified)	-38.45
CN(CC1(CO)CCC1)c1nc2c(c(=O)[nH]1)Cc1ccccc1OC2	9.578
CCOC(=O)[C@]12CCCN(Cc3cccs3)C[C@H]1CN(C(C)C)C2.O=C(O)C(F)(F)F.O=C(O)C(F)(F)F	108.6
O=C(c1cnc(-c2ccccc2)nc1)N1CCOC2(CCCC2)C1	-7.447
Cc1cn2c(n1)CCC(NC(=O)c1cnc(C)nc1C(C)C)C2 (stereo unspecified)	1.666
O=C(Cc1cccs1)NCC1(O)CCc2ccccc2C1 (stereo unspecified)	1.555
O=C(CSCC1CC1)N1CCCC(c2nccn2Cc2ccncc2)C1 (stereo unspecified)	26.77
O=C(NCc1nc[nH]n1)c1cc(COc2ccccc2F)[nH]n1	-17.12
C[S+]([O-])c1nncn1CC(=O)c1ccc(OC(F)F)cc1 (stereo unspecified)	-3.882
CC(C)(O)CN1CCN(C(=O)c2ccn(-c3cccc(F)c3)n2)CC1	-183.4
Nc1nnc(SCC(=O)NCC(O)c2ccccc2)s1 (stereo unspecified)	7.273
CCC(=O)c1ccc(OCC(=O)NC(C)Cc2cc(C)n[nH]2)cc1 (stereo unspecified)	-9.204
COc1ccc(C(=O)Nc2cccc(C(N)=O)c2)c(OC)n1	132
CN(C)c1ncc(-c2cncn2CCc2ccc3c(c2)OCCO3)cn1.Cl	96.16
CC(C)N(C)Cc1cnc2n1CCN(S(=O)(=O)c1ccccc1)C2.O=C(O)C(F)(F)F	114.3
COC(=O)c1cc(NCc2cscn2)ccc1C	4.935
CN(C)C(C)(C)CNCc1cn(C)nc1-c1cccnc1.Cl	8.677

Structure (SMILES)	Percent Effect [%]
O=C(O)C(F)(F)F.c1cc(CN2CCCn3cnc(COCC4CC4)c3C2)co1	3.975
CCCN1CCCn2nc(CNS(=O)(=O)c3ccc(C)cc3)cc2C1	-4.266
Cc1noc(C)c1CN(C)C(=O)c1ccc(NC2CC2)nc1	-0.4037
Cc1cc(NC(=O)NCCc2ccccc2)n(C)n1	-5.779
COc1cccc(C(=O)NC(c2ccccn2)[C@H]2CC[C@H](CN)CC2)c1 (stereo partly specified)	98.61
COc1ccc(C2CCCN2C(=O)c2cc3c([nH]c2=O)CCC3)cc1 (stereo unspecified)	-1.742
CCNC(c1ccc(Br)cc1)c1cccnc1 (stereo unspecified)	106.3
CCCS(=O)(=O)N1CCC(c2ccc(OC)cc2)CC1	-3.773
Cc1cc(C)n(CC2CCCCN2C(=O)c2sccc2C#N)n1 (stereo unspecified)	-7.705
COc1ccc2c(c1)OCC(Cc1ccc(N)cn1)C2 (stereo unspecified)	-6.73
COc1ccc(-c2noc(C3CC(C(C)C)=NO3)n2)cc1 (stereo unspecified)	-24.09
CCC(O)CN1CCN(C(=O)C2(c3ccc(C)c(OC)c3)CC2)CC1 (stereo unspecified)	-7.505
CS(=O)(=O)N1CCC(Oc2ccc(C(=O)NC3CCOC3)cc2Cl)CC1 (stereo unspecified)	6.025
CNS(=O)(=O)CC(=O)N(Cc1c(F)cccc1F)C1CCCC1	-5.167
CCn1nccc1S(=O)(=O)N1CCC2(CCCN(C(C)C)C2=O)C1 (stereo unspecified)	-32.08
CCOCC(O)CN1CCN(C(=O)c2cc(Cl)ccc2F)CC1 (stereo unspecified)	107.8
O=C(NCc1ccco1)N1CCCCC1c1nc(-c2ccncc2)no1 (stereo unspecified)	87.86
O=C(NCCNc1ncccn1)C1CCN(C(=O)C2CC2)CC1	7.876
Cc1ccc(CNC(=O)Nc2nncs2)cn1	108.3
CCC[C@@H]1CN(Cc2nnc(-c3cccc(F)c3)o2)C[C@H]1NC(C)=O	-4.818
CS(=O)(=O)CCn1ccc(NCc2ccc(C#N)cc2)n1	4.656
CC(C)C(=O)Nc1ncn(Cc2cccc(Br)c2)n1	13.22
CS(=O)(=O)N[C@@H]1CCN(Cc2cccs2)[C@H]1Cc1cccnc1	-19.82
COc1ccc(CNC(=O)c2nn(C)c3c2CS(=O)(=O)CC3)cc1OC	-2.523

Structure (SMILES)	Percent Effect [%]
COc1cccc2cc(CNC(=O)N3CCCC(O)C3)oc12 (stereo unspecified)	-11.96
COc1ccccc1Oc1ncccc1CNC(=O)[C@H](N)CC(C)(C)C	-16.84
COc1cccc(SCC(=O)N2CCCC(N3CCCC3=O)C2)c1 (stereo unspecified)	3.036
CCN(CC)S(=O)(=O)c1ccc(C(F)(F)F)cc1C#N	-8.635
OCCOc1ccc(NCc2cccc3[nH]ccc23)cn1	0.765
CS(=O)(=O)c1nccn1Cc1ccncc1	-5.065
COc1cccnc1NC(=O)COc1ccc(F)cc1F	10.02
Cc1cc(S(=O)(=O)N2CCC(N3CCC(O)C3)CC2)c(Cl)cc1Cl (stereo unspecified)	-12.47
C[C@@H]1CN(Cc2cc(C3CCCCC3)no2)CC[C@]1(C)O	4.197
O=C(C1CCN(c2ncnc3cccc(F)c23)CC1)N1CCCC1	-3.07
Cc1ccc(C2(O)CCN(C(=O)Cn3cc(C)c(=O)[nH]c3=O)CC2)nc1	116.3
COCC1CN(c2ccc(C)nn2)Cc2cnn(CC3CCOCC3)c21.O=C(O)C(F)(F)F.O=C(O)C(F)(F)F (stereo unspecified)	113.1
c1ccc(Cn2cccn2)c(CNCC2CNc3ccnn3C2)c1 (stereo unspecified)	2.44
COCCN(Cc1ccco1)Cc1nc(-c2ccc(C)c(F)c2)no1	-0.2442
COCCN1CCCC1c1nccnc1Nc1nccs1 (stereo unspecified)	95.24
COc1ccc(-c2n[nH]cc2CN(C)Cc2ccoc2)c(F)c1	10.13
Cc1csc(C(=O)NCCn2nc(-n3cncn3)ccc2=O)c1	104.4
N#Cc1ccc(CNC(=O)NC2CCN(CC(F)F)CC2)cc1	3.671
COCc1cc(NCc2ccccc2OC)ncn1	-8.883
Cc1cnc(C(=O)N2CCOCC2C)cn1 (stereo unspecified)	99.05
Cl.Nc1nc(C(=O)NCC2CCC3(CCNCC3)CO2)cs1 (stereo unspecified)	-0.4275
CCCNS(=O)(=O)Cc1ccc(Br)cc1	-14.67
CCS(=O)(=O)N1CCC2(CCCN(Cc3cc(OC)ccc3F)C2)C1 (stereo unspecified)	-8.238
CCNC(c1cccnc1)c1ccc(F)c(C)c1 (stereo unspecified)	95.54
